Some test systems named below: NCI-H23 lung; NCI-H226 lung; NCI-H322M lung; HOP-62 NSCLC; NCI-H460 lung; NCI-H522 lung; A549/ATCC NSCLC; 786-0 renal; COLO 205 colon; DU-145 prostate; K-562 leukemia; MALME-3M melanoma; MDA-MB-231 breast; RXF 393 renal; SF-268 CNS; SF-295 CNS; SF-539 CNS; UACC-257 melanoma; M14 melanoma.
Common to all, as to experiment: NCI-60 one-dose screen, 48 h (100 = growth as untreated, 0 = no growth, -100 = all killed)
Common to all, as to conditions: 10 µM unless noted

The structures appear in SMILES notation. The panel holds about 83,000 compounds, 20% with a hit somewhere; the sample as a whole holds those more often.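 Plates (96-well) were seeded with cells, treated with compound at one concentration, and incubated for 48 hours before percent growth was determined.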 A number with no mark means an inactive call. Activity calls are given as the source filed them. The calls were made as follows: active = growth percent below 10; inactive = the rest.

As for `COc1ccc(-c2cc(-c3ccc(OC)cc3)c3sc(=O)[nH]c3n2)cc1`, the growth with NCI-H23 lung is 98%; with NCI-H226 lung it was 71%; in the test with NCI-H322M lung, 82.3%; with HOP-62 NSCLC, 70.5%; in the test on NCI-H460 lung it was 94%; in the test with NCI-H522 lung it was 69.1%. The growth is 78.4% with A549/ATCC NSCLC; 79.3% in the test with 786-0 renal; 107% in the test with COLO 205 colon; 107% with DU-145 prostate; 94.2% in the test with K-562 leukemia; 109% in the test on MALME-3M melanoma. The growth in the test with MDA-MB-231 breast was 87.6%; in the test with RXF 393 renal, 77.7%; in the test on SF-268 CNS, 92.6%; in the test with SF-295 CNS, 96.8%; with SF-539 CNS, 81.8%; in the test with UACC-257 melanoma, 104%. In addition, the growth in the test with M14 melanoma is 109%.

With `Cc1cccc(/C=N/n2c(-c3ccc(Cl)cc3)nc3c(Br)cc(Br)cc3c2=O)c1`, the growth with NCI-H23 lung is 29.2%; with NCI-H226 lung it was 37.9%; with NCI-H322M lung, 53.8%; with HOP-62 NSCLC, 33.8%; with NCI-H460 lung, 29.1%; in the test on NCI-H522 lung, 38.1%. Besides, the growth in the test with A549/ATCC NSCLC is 31.4%; with 786-0 renal it was 51.9%; in the test with COLO 205 colon, 46.8%; in the test on DU-145 prostate it was 66.2%; in the test on K-562 leukemia it was 65.7%; in the test on MALME-3M melanoma it was 70%. The growth in the test on MDA-MB-231 breast was 44.9%; in the test on RXF 393 renal it was 61.3%; with SF-268 CNS, 69.9%; in the test on SF-295 CNS, 35.4%; in the test with SF-539 CNS it was 70%; in the test on UACC-257 melanoma it was 76.3%. The growth in the test with M14 melanoma was 60.4%.

Turning to `CC(C)(C)c1ccc(OC(=O)Nc2ccccc2)cc1`, the growth in the test with NCI-H23 lung is 103%; with NCI-H226 lung it was 106%; with NCI-H322M lung, 94.4%; with HOP-62 NSCLC, 111%; in the test with NCI-H460 lung it was 111%; in the test on NCI-H522 lung it was 100%. For the same molecule, the growth is 99.3% in the test on A549/ATCC NSCLC; 83.8% in the test on 786-0 renal; 119% in the test on COLO 205 colon; 107% in the test with DU-145 prostate; 88% in the test with K-562 leukemia; 96.6% in the test with MALME-3M melanoma. Further, the growth in the test with MDA-MB-231 breast was 109%; with RXF 393 renal it was 118%; in the test on SF-268 CNS it was 96%; in the test with SF-295 CNS it was 103%; in the test with SF-539 CNS, 90.5%; in the test with UACC-257 melanoma, 99.5%. Moreover, in the test on M14 melanoma, the growth is 96.5%.

On to `NNC(=O)CSc1nc2scc(-c3ccccc3)c2c(=O)n1-c1ccccc1`, for which the growth is 101% in the test with NCI-H23 lung; 84% with NCI-H226 lung; 122% in the test on NCI-H322M lung; 91.4% in the test on HOP-62 NSCLC; 110% with NCI-H460 lung; 91.4% in the test with NCI-H522 lung. In addition, the growth in the test with A549/ATCC NSCLC is 115%; in the test on 786-0 renal it was 86.8%; in the test on COLO 205 colon, 107%; in the test on DU-145 prostate, 111%; in the test on K-562 leukemia it was 89.9%; in the test with MALME-3M melanoma, 155%. Moreover, the growth is 86.6% in the test on MDA-MB-231 breast; -50.2% (active) in the test on RXF 393 renal; 85.6% with SF-268 CNS; 144% in the test with SF-295 CNS; 96.5% in the test on SF-539 CNS; 129% in the test on UACC-257 melanoma. In addition, in the test with M14 melanoma, the growth is 112%.

As for `CC(=O)c1ccc(N2C(=O)c3ccc(Oc4ccccc4)cc3C2=O)cc1`, the growth with NCI-H23 lung is 101%; with NCI-H226 lung, 98.8%; in the test on NCI-H322M lung, 106%; with HOP-62 NSCLC, 99.9%; in the test on NCI-H460 lung, 105%; in the test on NCI-H522 lung, 93.1%. Besides, the growth with A549/ATCC NSCLC is 109%; with 786-0 renal, 108%; with COLO 205 colon it was 116%; in the test on DU-145 prostate it was 103%; with K-562 leukemia, 119%; in the test with MALME-3M melanoma, 106%. For the same molecule, the growth in the test with MDA-MB-231 breast was 113%; with RXF 393 renal, 112%; in the test with SF-268 CNS, 100%; in the test with SF-295 CNS it was 81.1%; in the test on SF-539 CNS, 107%; in the test with UACC-257 melanoma, 118%. In addition, the growth in the test on M14 melanoma is 98.8%.

Take `COc1ccc(C(=O)OC2C(OC3C(O)COC(O[C@H]4C[C@H]5[C@@H]6CC=C7C[C@@H](O)CC[C@]7(C)[C@H]6CC[C@]5(C)[C@H]4[C@H](C)C(=O)CCC(C)C)C3OC(C)=O)OCC(O)C2O)cc1` (some centres not stated): the growth is 2.95% (active) with NCI-H23 lung; -14% (active) in the test on NCI-H226 lung; 36.9% in the test on NCI-H322M lung; -32.2% (active) in the test on HOP-62 NSCLC; -20.3% (active) with NCI-H460 lung; -65.7% (active) with NCI-H522 lung. The growth in the test with A549/ATCC NSCLC is -14.3% (active); in the test on 786-0 renal, -41.2% (active); with COLO 205 colon, -64.3% (active); in the test with DU-145 prostate it was 28.5%; with K-562 leukemia, -50.3% (active); in the test on MALME-3M melanoma it was -12.7% (active). Also, the growth with MDA-MB-231 breast was 10.6%; in the test on RXF 393 renal, -71.9% (active); in the test with SF-268 CNS, -12.6% (active); in the test with SF-295 CNS, -64.5% (active); with SF-539 CNS, -69.8% (active); with UACC-257 melanoma, -60.3% (active). In addition, in the test with M14 melanoma, the growth was -69.3% (active).

`CC(C)=CC[C@@H]1CC2(CC=C(C)C)C(=O)C(OC3(C(=O)c4ccccc4)C(=O)C4(CC=C(C)C)C[C@@H](CC=C(C)C)C(C)(C)C(CC=C(C)C)(C4=O)C3=O)(C(=O)c3ccccc3)C(=O)C(CC=C(C)C)(C2=O)C1(C)C` (some centres not stated): the growth in the test with NCI-H23 lung was 10.3%; with NCI-H226 lung, -4.96% (active); with NCI-H322M lung it was 3.49% (active); with HOP-62 NSCLC, 0.307% (active); in the test on NCI-H460 lung, -9.89% (active); in the test on NCI-H522 lung it was -28.8% (active). The growth in the test on A549/ATCC NSCLC was 6% (active); in the test on 786-0 renal it was 11.6%; in the test on COLO 205 colon, -22.3% (active); with DU-145 prostate, 2.13% (active); in the test on K-562 leukemia, 4.86% (active); with MALME-3M melanoma, -28.8% (active). In addition, the growth in the test with MDA-MB-231 breast is -11.3% (active); with RXF 393 renal, 4.28% (active); in the test with SF-268 CNS, 14.5%; in the test on SF-295 CNS, -13.4% (active); in the test on SF-539 CNS, -18.5% (active); with UACC-257 melanoma it was -19.7% (active). The growth in the test on M14 melanoma was -2.59% (active).

In the case of `COc1ccc(C(=O)O)cc1.[Ag]`, the growth was 103% with NCI-H23 lung; 101% in the test on NCI-H226 lung; 102% in the test on NCI-H322M lung; 113% in the test with HOP-62 NSCLC; 87.1% in the test with NCI-H460 lung; 11.8% in the test on NCI-H522 lung. Moreover, the growth is 93.4% with A549/ATCC NSCLC; 107% in the test on 786-0 renal; 61.8% with COLO 205 colon; 106% in the test with DU-145 prostate; -27.4% (active) with K-562 leukemia; -51.3% (active) in the test with MALME-3M melanoma. In addition, the growth is 103% in the test with MDA-MB-231 breast; 100% with RXF 393 renal; 97% in the test on SF-268 CNS; 114% in the test on SF-295 CNS; 94.9% in the test with SF-539 CNS; 94.9% in the test with UACC-257 melanoma. In the test with M14 melanoma, the growth is 106%.

The values above are taken from PubChem BioAssay (NCI).
